{
  "source": "PubChem BioAssay AID651871",
  "about": "(Sanford-Burnham Center for Chemical Genomics, 2012)",
  "data": [
    {"tested_on": "HL-1", "experiment": "cardiomyocyte survival under oxidative or metabolic stress – cell-based, panel, H9c2 and HL-1, ATP luminescence, set 2, SAR follow-up (AID 651871);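 further: cells exposed to stressor for 2 h before ATP readout; reference of the scale not given here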", "conditions": "H9c2/HL-1 cardiomyocytes, 2-deoxyglucose stress, with 2-deoxyglucose, run 15, at 79 µM (top of the series)", "units": {"activity (protection/inhibition)": "%"}, "values": [
      {"compound": "COc1ccc2nc(-c3cc(OC)c(OC)c(OC)c3)cc(C(=O)NCC(=O)Nc3ccc(C(C)=O)cc3)c2c1", "activity (protection/inhibition)": 56},
      {"compound": "COc1ccc2c(c1OC)C(=O)N1c3ccccc3C(=O)N(Cc3cccc(Cl)c3Cl)C21", "note": "(stereo not drawn)", "activity (protection/inhibition)": -12.5},
      {"compound": "CCOC(=O)c1cccc(NC(=O)CNC(=O)c2cc(-c3cc(OC)c(OC)c(OC)c3)nc3ccccc23)c1", "activity (protection/inhibition)": 87.5}
    ]}
  ]
}
